Bioassay records as filed in PubChem BioAssay.
The full list was thinned out, with hits kept by preference.
ST2 inh = inhibitors of human ST2 (IL1RL1) binding to IL-33; AID 1259354; 78,000 tested, 2.3% active; AlphaLISA ST2-Fc/biotin-IL-33 interaction, 1 h; inhibition, % for hits at 17 µM; in the data active = inhibition above about 30%
Target sequence (Q01638 whole entry, looked up): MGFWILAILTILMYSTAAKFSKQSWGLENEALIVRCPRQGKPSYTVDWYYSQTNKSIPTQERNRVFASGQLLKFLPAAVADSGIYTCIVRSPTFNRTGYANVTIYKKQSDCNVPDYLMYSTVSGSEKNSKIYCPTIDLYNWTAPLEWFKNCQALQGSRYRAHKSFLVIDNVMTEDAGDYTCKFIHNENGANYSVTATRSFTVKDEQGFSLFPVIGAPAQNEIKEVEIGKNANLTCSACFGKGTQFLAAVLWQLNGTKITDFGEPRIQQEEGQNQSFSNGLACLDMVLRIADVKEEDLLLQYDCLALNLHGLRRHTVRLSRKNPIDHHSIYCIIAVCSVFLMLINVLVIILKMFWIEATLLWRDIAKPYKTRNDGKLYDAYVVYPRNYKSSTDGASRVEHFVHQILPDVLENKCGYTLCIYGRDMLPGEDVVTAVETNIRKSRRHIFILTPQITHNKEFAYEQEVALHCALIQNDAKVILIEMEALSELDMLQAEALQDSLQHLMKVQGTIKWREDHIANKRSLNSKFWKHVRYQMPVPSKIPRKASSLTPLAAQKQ
The depositor's hits bear a star; i = inactive; ! = not confirmed by another sample.

SMILES	ST2 inh
COc1ccc(F)c(-c2cnc(N)nc2)c1	i
CN1C(=O)C(O)(CC(=O)c2cccc([N+](=O)[O-])c2)c2ccccc21 (configuration not stated)	i
COc1ccc(Br)c(C2Oc3nc(SC)nnc3-c3ccccc3N2C(C)=O)c1 (configuration not stated)	i
Fc1ccc(Cc2cn3cc(-c4ccc(Br)cc4)nc3s2)cc1	i
COc1ccccc1C1C(C(=O)Nc2nc3ccccc3s2)=C(C)NC2=C1C(=O)CC(C)(C)C2 (configuration not stated)	i
O=c1[nH]c(Nc2ccc(Cl)cc2)nnc1Cc1ccc(Cl)cc1	i
COc1ccccc1N1CCN(Cc2cc([N+](=O)[O-])c(O)c3ncccc23)CC1	34%*
CC(NC(=O)c1cc(COc2ccccc2)[nH]n1)c1cn2ccsc2n1 (configuration not stated)	i
Brc1cccc(-c2nnc3sc(CN4CCOCC4)cn23)c1	i
CC(C)NC(=O)CN(Cc1ccccc1F)S(=O)(=O)c1ccc(Cl)cc1	i
COc1ccc(C2=NN(CN3C(=O)C(=O)c4ccccc43)C(c3ccc(OC)cc3)C2)cc1 (configuration not stated)	36%*
N#Cc1ccccc1N1C(=O)C2C3c4ccccc4C(c4ccccc43)C2C1=O (configuration not stated)	i
CNc1nc(C(=O)N2CCC(N3CCCC3=O)CC2)cs1	i
COc1ccc(/C=C(/C#N)c2nc(-c3cccs3)cs2)cc1OC	49%*
COc1ccc(Nc2cc(C)nc(N3CCN(S(=O)(=O)c4ccc(OC)c(C)c4)CC3)n2)cc1	i
Cc1cc(N(C)C)nc(-c2ccccc2)n1	i
O=C(CCCCCN1C(=O)c2ccccc2C1=O)Nc1ccc(Cl)cc1	i
CCOc1ccccc1OCCOc1ccccc1C=O	i
O=C(CN1CCN(Cc2ccc(F)cc2)C1=O)NC1CCCCC1	i
COc1ccc(-c2nc3s/c(=C\c4ccc(N(C)C)cc4)c(=O)n3n2)cc1	i
O=C(Nc1ccc(-c2cscn2)cc1)C1CCCN(C(=O)CCc2cnccn2)C1 (configuration not stated)	i
O=C(Nc1ccccc1F)c1cc2c(=O)n3ccccc3nc2s1	i
COc1ccc(CNc2c([N+](=O)[O-])c(=O)oc3ccccc23)cc1	i
O=C(O)C1CC=C(Cl)CC1C(=O)Nc1cc([N+](=O)[O-])ccc1O (configuration not stated)	i
O=C1CCC(CCC(=O)N2CCCC(Nc3ccccc3)C2)=NN1 (configuration not stated)	i
SMILES	ST2 inh
CCc1c(C)nc2ncnn2c1Sc1ccccc1NC(=O)Nc1ccc(C)c(F)c1	i
CCOC(=O)C1(CCOC)CCN(Cc2ccc(N(C)c3ccccc3)cc2)CC1	i
Cn1c(=O)c2c(nc(N3CCCCC3)n2CCSc2nc3ccccc3o2)n(C)c1=O	36%*!
COc1cc(-c2ncnn2-c2sc3c(c2C#N)CCCCC3)cc(OC)c1OC	i
Cc1ccc(-c2csc(NC(=O)c3cc(=O)c4ccccc4o3)n2)c(C)c1	i
Cc1ccc(NC(=O)c2cc3c(C)nn(-c4ccccc4)c3s2)cc1[N+](=O)[O-]	36%*
CN(C)c1ccc(/C=c2\sc3nnc(-c4ccccc4Cl)n3c2=O)cc1	i
O=C(C1CCN(S(=O)(=O)c2cccnc2)CC1)N1CCc2ccccc21	i
O=C(Cn1c(=O)c2sccc2n(Cc2ccc(Cl)cc2)c1=O)NCc1ccco1	i
CCCc1nc(C(=O)N2CCO[C@@H]3CCCC[C@H]32)cs1	i
NC(=O)CC(NC(=O)c1ccco1)C(=O)O (configuration not stated)	i
O=C(CN1C(=O)c2ccccc2S1(=O)=O)NC(NC1CCCC1)C(Cl)(Cl)Cl (configuration not stated)	i
O=C(CCCn1c(=O)c2sccc2n(Cc2ccc(Cl)cc2)c1=O)NCc1ccco1	i
O=C(CN1C(=O)C2CCCCN2C(=O)c2ccccc21)NCc1ccc(F)cc1 (configuration not stated)	37%*
O=C(c1ccccc1Cl)N1CCN(c2ccc([N+](=O)[O-])cc2)CC1	i
O=C(Nc1ccc(Br)cc1)c1cc(-c2ccc(Cl)cc2)on1	i
O=C(C1CC1)N1CCc2cc(S(=O)(=O)NCc3ccc(F)cc3)ccc21	i
Cc1cc(NC(=O)c2c(-c3ccccc3)noc2C)ccc1Br	i
N#CC1=C(N)Oc2nc[nH]c(=O)c2C1c1ccccc1Cl (configuration not stated)	94%*
COc1ccc(-c2cc(C(=O)Nc3sc4c(c3C(N)=O)CCC(C)C4)no2)cc1OC (configuration not stated)	i
COc1cc(/C=C2/C(=O)NN(c3ccc(C)c(Cl)c3)C2=O)ccc1OCc1ccccc1	48%*
Cn1c(SCC(=O)Nc2cccc(Cl)c2)nc2c([nH]c3ccccc32)c1=O	i
O=C(O)C1C2C=CC(O2)C1C(=O)N1CCN(c2ccccc2)CC1 (configuration not stated)	i
NC(=O)c1cccc(CC2CCN(C(=O)CCc3cccc(F)c3)C2)c1 (configuration not stated)	i
CCCCNC(=O)CN1C(=O)/C(=C\c2ccc(Cl)cc2)Sc2ccccc21	i
SMILES	ST2 inh
CC1CC(=O)C2=C(C1)OC(N)=C(C#N)C2c1ccco1 (configuration not stated)	i
CCN(Cc1ccccc1)Cc1ccc(NC(C)=O)cc1	i
COc1ccc(Nc2cc(C)nc(Nc3ccc(NC(=O)CCCc4ccccc4)cc3)n2)cc1	31%*
COc1ccc(-n2c(=O)[nH]c3cc(C(=O)O)ccc3c2=O)cc1OC	i
COc1ccc(-c2ccc3ncnc(N4CCN(C)CC4)c3c2)c2cccnc12	i
COc1ccc(CN2C(=Nc3ccccc3)S[C@H]3[C@@H]2[C@@H](O)[C@H](O)C[C@@H]3C(N)=O)cc1	i
Cc1ccc(C(=O)N(c2ccc(Br)cc2)C2C=CS(=O)(=O)C2)cc1C (configuration not stated)	i
Cc1ccc(-c2nc(C(Cl)Cl)n(-c3ccccc3)n2)cc1	i
O=C1CSC(c2cccc(Cl)c2Cl)N1c1ccc(F)cc1 (configuration not stated)	i
O=C1C(Nc2cccc(C(F)(F)F)c2)=C(N2CCOCC2)C(=O)c2ccccc21	67%*
CC(=NS(=O)(=O)c1ccc(C)cc1)N1CCN(S(=O)(=O)c2ccc(C)cc2)C1C(C)C (configuration not stated)	i
CCN(CC)CC(=O)Nc1cc(C)nc2ccccc12	i
CCn1c(=O)ccc2cc(OC)ccc21	31%*
COc1cc2c3c(c1)C(C)CC(C)(C)N3C(=O)C2=O (configuration not stated)	40%*
O=S(=O)(c1ccccc1)N1N=C(c2ccccc2)CC1c1ccc(Cl)cc1 (configuration not stated)	i
O=C1CC(c2ccc(F)c(Br)c2)c2ccc3ccccc3c2N1 (configuration not stated)	i
CCCC1(C2CCN(C(=O)C3=CCCC3)CC2)NC(=O)N(CCc2ccccn2)C1=O (configuration not stated)	i
CCOC(=O)C1=NN(c2ccc(Br)cc2)C2C(=O)N(c3cccc(Cl)c3)C(=O)C12 (configuration not stated)	i
O=C1NN(c2ccccc2)C(=O)/C1=C/c1ccccc1OCc1c(F)cccc1Cl	41%*
COc1ccc(NC(=O)c2sc3ccccc3c2Cl)cc1Cl	i
O=C(CN1C(=O)/C(=C/c2ccccc2F)Sc2ccccc21)NCc1ccco1	i
COc1ccc2cc(C(=O)NC(C)=O)c(=Nc3cccc(F)c3)oc2c1	i
COc1cc(C(=O)Nc2ccc3c(c2)OCO3)cc(OC)c1OC	i
